# Shown are actives, neighbours in structure and some others; about 1.6% of the full set was active somewhere.
# KCNQ2 block: blocks the rat KCNQ2 potassium channel; O88943; CHO-K1 KCNQ2, FluxOR thallium flux, 20 min; active compounds read low; B-score at 10 µM; hit rate 1.1% among 310,000; AID 2156;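 active = fluorescence ratio B-score at most minus 3 library SDs, with starting brightness B-score within 2 library SDs, cut at about -5.5 in these data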
# KCNQ2 enhance: KCNQ2 (rat) channel potentiation; CHO-K1 KCNQ2, FluxOR thallium flux fluorescence; active compounds read high; AID 2239; hit rate 0.54% among 310,000; O88943; B-score at 10 µM;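 active = fluorescence ratio B-score at least 3 SD of library B-scores, with initial fluorescence B-score within 3 of them, cut at about 5.3 in these data; same plate scores as AID 2156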;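 also: B-score of peak minus minimum over baseline fluorescence ratio after K+ and Tl+ stimulus; positive B-score means potentiation of KCNQ2 with more thallium influx and brighter signal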
# Kir21 confirm: confirmation of mouse Kir2.1 potassium channel inhibitors | shares compounds with KCNQ2 enhance | Kir2.1-expressing cells, FluxOR thallium flux fluorescence; active compounds read low | Tl flux remaining, % of negative control (active compounds read low), % at 10 µM | hit rate 41% among 2,300 | AID 2032;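 active = Primary-screen hit whose thallium flux fell at least 3 control SD below untreated wells in both duplicates, with normal baseline fluorescence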;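 also: 0% = blank wells without stimulus and 100% = stimulated no-compound controls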
# HEK293 Tl flux: counter-screen for Kir2.1 inhibitors: effect in parental HEK293 cells; shares compounds with KCNQ2 enhance; FluxOR thallium flux fluorescence; 0% = unstimulated blank wells; FluxOR signal as % of negative control (100 = no effect), % at 10 µM; hit rate 19% among 2,300;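 active = dye signal at least 3 control SD above or below untreated wells in both duplicates, raw fluorescence within 3, either direction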;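 also: percent is based on the flux ratio of peak minus minimum fluorescence over baseline F0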
# CHO-K1 ctr: parental CHO-K1 activity in KCNQ2 potentiator counter-screen; shares compounds with KCNQ2 enhance; parental CHO-K1 cells, FluxOR thallium flux fluorescence; zero = vehicle mean+3SD, 100% = vehicle-minus-blank window; activity increase over 3SD of controls, % at 10 µM; hit rate 43% among 1,200; AID 2282;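 active = signal rise of at least 3 SD above the untreated control mean, in both duplicate wells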;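 also: counter screen of KCNQ2 potentiator hits so any rise reflects channel-independent effects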
# KCNQ1 sel pot: selectivity of KCNQ2 potentiators: effect on human KCNQ1; activation over 3SD threshold, % at 10 µM; shares compounds with KCNQ2 enhance; AID 2283; CHO KCNQ1 stable, FluxOR thallium flux fluorescence; beyond 3SD, as % of vehicle-control signal; hit rate 28% among 1,200;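 active = fluorescence ratio rise of at least 3 SD of vehicle wells above their mean, in both replicate wells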;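 also: 0% = vehicle mean plus 3 SD and 100% = vehicle minus unstimulated blank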
# KCNQ2 pot conf: rat KCNQ2 channel potentiator confirmation. shares compounds with KCNQ2 enhance. CHO-KCNQ2 cells, FluxOR thallium flux fluorescence. potentiation, less the hit threshold, % at 10 µM. hit rate 68% among 1,200. AID 2287;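 active = fluorescence ratio rising 3 SD or more over the vehicle control mean in both replicates, plus primary screen hit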;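 also: peak minus minimum thallium fluorescence divided by baseline after K/Tl stimulus; 0% = vehicle mean plus 3 SD and 100% = vehicle minus unstimulated blank difference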
# Kir2-1 sel: mouse Kir2.1 off-target activity of KCNQ2 potentiators. hit rate 2% among 1,200. shares compounds with KCNQ2 enhance. HEK293 Kir2.1, FluxOR thallium flux fluorescence. activity over 3SD threshold, % at 10 µM;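 active = fluorescence ratio rise of at least 3 SD above the vehicle-control mean, seen in both replicates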;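 also: 0% = vehicle mean plus 3 SD and 100% = vehicle minus no-stimulus blank window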
# KCNQ2 W236L MoA: potentiates the retigabine-insensitive rat KCNQ2 W236L mutant channel; shares compounds with KCNQ2 enhance; AID 2558; current increase over 3SD of negative controls (%), active compounds read high, % at 25 µM; hit rate 10% among 940; CHO KCNQ2-W236L, automated patch clamp current;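 active = current increase at least 3 SD of the untreated controls above them in both duplicate recordings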
# Target sequence (O88943 whole entry W236L, looked up): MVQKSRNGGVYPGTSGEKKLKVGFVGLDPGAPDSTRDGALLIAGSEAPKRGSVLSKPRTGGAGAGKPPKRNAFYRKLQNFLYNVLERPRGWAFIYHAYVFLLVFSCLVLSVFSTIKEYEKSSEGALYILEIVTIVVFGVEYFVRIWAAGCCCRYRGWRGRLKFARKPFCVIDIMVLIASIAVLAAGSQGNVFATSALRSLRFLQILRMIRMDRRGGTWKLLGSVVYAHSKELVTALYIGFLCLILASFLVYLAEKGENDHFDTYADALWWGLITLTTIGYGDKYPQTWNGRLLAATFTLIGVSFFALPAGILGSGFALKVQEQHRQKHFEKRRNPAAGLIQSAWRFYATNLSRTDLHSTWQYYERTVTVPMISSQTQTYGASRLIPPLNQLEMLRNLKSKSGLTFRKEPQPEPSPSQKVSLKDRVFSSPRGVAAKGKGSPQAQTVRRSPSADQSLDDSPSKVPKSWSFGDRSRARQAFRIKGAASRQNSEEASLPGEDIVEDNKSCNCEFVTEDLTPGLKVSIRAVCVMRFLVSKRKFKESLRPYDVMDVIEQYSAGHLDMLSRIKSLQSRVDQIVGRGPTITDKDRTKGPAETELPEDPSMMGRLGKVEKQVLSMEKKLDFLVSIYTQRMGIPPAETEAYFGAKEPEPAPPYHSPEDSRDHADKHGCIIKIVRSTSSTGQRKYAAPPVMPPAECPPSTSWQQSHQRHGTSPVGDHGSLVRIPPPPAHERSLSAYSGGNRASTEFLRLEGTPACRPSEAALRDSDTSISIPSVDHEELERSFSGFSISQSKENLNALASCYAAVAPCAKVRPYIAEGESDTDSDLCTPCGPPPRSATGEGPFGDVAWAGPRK
# Starred values were filed as active, the others as inactive; i = inactive; x = no result given.
SMILES,KCNQ2 block,KCNQ2 enhance,Kir21 confirm,HEK293 Tl flux,others
O=C1NC(=Nc2ccccc2Cl)S/C1=C\c1ccc(C(=O)O)cc1,i,x,x,x,
COCCn1c(SCC(=O)Nc2nc(C)c(Cl)cc2Cl)nc2ccccc21,i,0.7,62%*,i,
Cn1c(NC(=O)c2cc(-c3ccc4c(c3)OCO4)nc3ccccc23)cc(=O)n(C)c1=O,i,x,x,x,
CSCCC(NS(=O)(=O)c1ccc(Cl)cc1)C(=O)OCc1c(Cl)cccc1Cl (stereo not drawn),i,x,x,x,
CCOC(=O)c1sc2ncnc(NCc3ccco3)c2c1C,i,14*,i,238%*,CHO-K1 ctr=23*;KCNQ1 sel pot=-29;KCNQ2 pot conf=47*;Kir2-1 sel=-31;KCNQ2 W236L MoA=i
CC1CC(=O)N(CC(=O)NCc2ccccc2)c2ccccc2S1(=O)=O (stereo not drawn),i,x,x,x,
COCCCN1C(=O)c2ccc(C(=O)NCc3ccccn3)cc2C1=O,i,x,x,x,
CC(NC(=O)Nc1ccc(Cl)cc1)c1ccc2c(c1)OCO2 (stereo not drawn),i,x,x,x,
COc1ccc(C(=O)NCCC(=O)N2CCC3(CC2)NCCc2[nH]cnc23)cc1,i,0.52,x,x,
Cc1ccc(S[C@@H](CCN2CC[C@H](C)CCC2=O)c2ccccc2)cc1,i,x,x,x,
NS(=O)(=O)c1cc(C(=O)N=Nc2c(O)[nH]c3ccccc23)ccc1Cl,i,x,x,x,
COc1ccc(NC(=O)c2cc(C)nc3ccccc23)c(OC)c1,i,x,x,x,
Cc1cc2ccc3ccccc3c2cc1CN(C)C,i,x,13%*,i,
CCOc1cccc(CN(C)CC2CCCN(CCc3ccc(Cl)cc3)C2)c1O (stereo not drawn),i,x,48%*,i,
O=C(CCC1CCCCC1)Nc1ccccc1-c1ccccc1,i,12*,i,i,CHO-K1 ctr=38*;KCNQ1 sel pot=-12;KCNQ2 pot conf=74*;Kir2-1 sel=-41;KCNQ2 W236L MoA=i
O=C(Cc1ccc(Cl)cc1Cl)Nc1cccc(S(=O)(=O)Nc2ccccc2F)c1,i,1.6,x,x,
CCN(CC)S(=O)(=O)c1cc(OC)ccc1N=Nc1ccc(O)c2ncccc12,i,2,x,x,
O=C(Cn1ncc2c3ccccc3n(Cc3ccccc3F)c2c1=O)N1CCN(c2ccccn2)CC1,i,11*,i,i,CHO-K1 ctr=38*;KCNQ1 sel pot=-10;KCNQ2 pot conf=24*;Kir2-1 sel=-32;KCNQ2 W236L MoA=i
COc1ccc(OC)c(C(C(=O)NC2CCCCC2)N(C(=O)c2snc(C(N)=O)c2N)c2ccccc2OC)c1 (stereo not drawn),i,x,x,x,
Cc1coc2c(C)c3oc(=O)c(CCC(=O)N4CCC(C(=O)NCCCC(=O)O)(c5ccccc5)CC4)c(C)c3cc12,i,0.12,x,x,
O=C(CSc1nc2nc(-c3cccs3)cc(C(F)(F)F)c2c(=O)[nH]1)Nc1ccc(F)c(F)c1,i,1.3,x,x,
Oc1c(Cl)cc(Cl)c2c1NCCC2,i,6.3*,i,i,CHO-K1 ctr=4.8*;KCNQ1 sel pot=1.6*;KCNQ2 pot conf=6.1*;Kir2-1 sel=-42;KCNQ2 W236L MoA=i
Oc1ccc(Cc2ccc(Cl)cc2)c(O)c1,i,5.6*,i,i,CHO-K1 ctr=106*;KCNQ1 sel pot=-9;KCNQ2 pot conf=-10;Kir2-1 sel=-48
O=C(Nc1ccc(F)cc1)c1cccc(N2C(=O)C3C4C=CC(C5CC45)C3C2=O)c1 (stereo not drawn),i,x,x,x,
COCCN(CCOC)C(=O)c1ccc(NS(=O)(=O)c2ccc3[nH]c(=O)[nH]c3c2)cc1,i,0.01,x,x,
SMILES,KCNQ2 block,KCNQ2 enhance,Kir21 confirm,HEK293 Tl flux,others
O=C(CCSc1nc(-c2ccco2)cc(C(F)(F)F)n1)N1CCN(c2ccccn2)CC1,i,x,x,x,
O=C(NN1CCN(Cc2ccccc2Cl)CC1)c1ccc(Br)cc1,i,0.71,x,x,
CCN(CC)c1ccc(C(=S)NCc2ccccc2)cc1,i,x,x,x,
CCC1CCC(C(=O)NC(CCSC)C(=O)NCCc2ccc(S(N)(=O)=O)cc2)CC1 (stereo not drawn),i,x,x,x,
O=C(N1CCC(n2nc(-c3ccccc3)oc2=O)CC1)C1(c2ccccc2)CC1,i,x,x,x,
Cc1nc(SC(C(=O)c2ccccc2)c2ccccc2)nc2ccccc12 (stereo not drawn),i,x,x,x,
COCCNCC(O)CON=C1c2ccccc2-c2ccccc21 (stereo not drawn),i,x,32%*,i,
COc1cc(NC(=O)c2ccccc2)cc(OC)c1,i,17*,i,i,CHO-K1 ctr=-16;KCNQ1 sel pot=-12;KCNQ2 pot conf=30*;Kir2-1 sel=-34;KCNQ2 W236L MoA=i
Cc1ccn(CCC(=O)NC2CC(C)(C)Cc3c2cnn3-c2ccccc2C)n1 (stereo not drawn),i,0.51,x,x,
O=C(NC(=S)Nc1ccccc1)c1ccc(Br)o1,i,8.2*,i,162%*,CHO-K1 ctr=130*;KCNQ1 sel pot=-19;KCNQ2 pot conf=35*;Kir2-1 sel=-24;KCNQ2 W236L MoA=i
CC(C(=O)NCc1ccc(Cl)cc1)n1cccc1C(=O)c1ccccc1 (stereo not drawn),i,0.08,x,x,
C=CCNC(=S)NC(=O)c1ccc(C)c(Br)c1,i,5.7*,i,i,CHO-K1 ctr=22*;KCNQ1 sel pot=-26;KCNQ2 pot conf=-12;Kir2-1 sel=-40
CC(C)c1ccc(-n2c(-c3ccccc3)c[n+]3c2CCc2ccccc2-3)cc1,-7.4*,-7.4,20%*,i,
CCCCn1c(N)c(N(Cc2ccccc2OC)C(=O)CSCC(=O)Nc2cccc(C)c2)c(=O)[nH]c1=O,i,x,x,x,
O=C(Nc1n[nH]c(=S)s1)c1ccc2ccccc2c1,i,6.5*,i,222%*,CHO-K1 ctr=-5;KCNQ1 sel pot=16*;KCNQ2 pot conf=8.2*;Kir2-1 sel=-12;KCNQ2 W236L MoA=18%*
Cc1cc(C)c(C)c(S(=O)(=O)NCCN2CCOCC2)c1C,i,1.1,x,x,
c1ccc(-c2ccccc2OCCN2CCCC2)cc1,i,x,x,x,
O=C(c1cccc(Cl)c1)N1CCC(c2nc3ccccc3[nH]2)CC1,i,0.82,x,x,
Cc1nc2ccccn2c(=O)c1NC(=O)c1cccc2ccccc12,i,0.98,x,x,
CCOC(=O)c1cccc(Nc2ncnc3ccc(C)cc23)c1,i,1.7,52%*,i,
C(=N\NC1=NCCN1)/c1ccncc1,i,1.4,x,x,
COc1cccc(CNC(=O)C2CCN(S(=O)(=O)c3cccc4nonc34)CC2)c1,i,x,x,x,
COc1cccc(CN2CC(C(=O)N3CCCO3)CCC2=O)c1 (stereo not drawn),i,1.1,x,x,
COC(=O)CSC1=NS(=O)(=O)c2ccccc21,-7.9*,-7.9,58%*,i,
O=C1CN(C(=S)NC(=O)c2ccccc2[N+](=O)[O-])CCN1,i,1.3,x,x,
Nc1c(Cl)cc(-c2csc(N3CCCC3c3nc4cc(Cl)c(N5CCCCC5)cc4n3CCOCCO)n2)cc1Cl (stereo not drawn),i,6.3*,i,i,CHO-K1 ctr=3.5*;KCNQ1 sel pot=-22;KCNQ2 pot conf=-11;Kir2-1 sel=-24;KCNQ2 W236L MoA=i
